Assay results: PubChem BioAssay AID449762 (Southern Research Specialized Biocontainment Screening …, 2010)
Out of some 330,000 compounds screened, about 1,900 (0.58%) were called active. About 4% were inconclusive and are not listed. Not all results are given here. Potency and affinity values are given separately. Unmarked numbers belong to inactive results. Rule as the data show it: inconclusive = inhibition above about 70% without an active follow-up result; inactive = below that.

Assay: M. tuberculosis growth inhibition, HTS (AID 449762);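 also: bacterial growth assessed after seven days of incubation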
Details: M. tuberculosis H37Rv growth inhibition, 7H9 media; at 25 µM; active compounds read high
With `COc1ccccc1N(C)S(=O)(=O)c1ccc(C(=O)Nc2ccncc2)cc1` the inhibition was 6.47%.
With `Cc1nc2ccc(NC(=O)c3ccc(S(=O)(=O)N(C)C)cc3)cc2s1` the inhibition was 3.86%.
`COc1ccc(N2CCN(S(=O)(=O)CCNC(=O)/C=C/c3ccccc3)CC2)cc1` showed an inhibition of 7.56%.
`O=C(COC(=O)C1CC2CCCC(C1)C2=O)NC(=O)c1ccccc1` (stereo not given) gave an inhibition of -2.77%.
`O=C(COC(=O)C1CC2CCCC(C1)C2=O)NNC(=O)c1ccccc1Br` (stereo not given) showed an inhibition of -3.73%.
In the case of `Cc1nn(CC(O)c2ccccc2)c(C)c1Br` (stereo not given), the inhibition is reported as -6.52%.
Compound `CCCn1c(NC(=O)c2ccccc2)nc2ccccc21` has an inhibition of -7.04%.
In the case of `CCC(=O)Nc1nc2ccccc2n1CCN(C)C`, the inhibition is reported as -8.02%.
Work on `O=C(Nc1nc2ccccc2n1Cc1ccc(Cl)cc1)c1ccco1` yielded an inhibition of 50.9%.
In the case of `CCn1c(NC(C)=O)nc2ccccc21`, the inhibition is reported as 31.6%.
Work on `O=C(CSCc1ccc(Cl)cc1)Nc1ccc(S(=O)(=O)N2CCCCCC2)cc1` yielded an inhibition of 1.03%.
`CC1CCCC(NC(=O)CSc2nncs2)C1C` (stereo not given) gave an inhibition of -10.3%.
In the case of `CCC(=O)c1ccc(OCC(=O)Nc2nc(-c3cccnc3)cs2)cc1`, the inhibition is reported as 24.3%.
In the case of `COC1=CC2[C@@H]3Cc4ccc(OC)c(O)c4[C@]2(CCN3C)CC1=O` (stereo not given in full), the inhibition is reported as 6.39%.
Compound `CC(C)=CCC/C(C)=C/CNC(=O)CC1C[C@H](C(=O)N2CCCCC2)[C@@]2(C)c3[nH]c4ccccc4c3CCN2C1=O` (stereo not given in full) has an inhibition of -1.03%.
Work on `Cc1cccc(NC(=O)C2Cc3ccccc3O/C2=N\O)c1` (stereo not given) yielded an inhibition of 0.7%.
With `CN(C)CCN[C@H]1CCC2C3CC=C4C[C@@H](O)CC[C@]4(C)C3CC[C@@]21C` (stereo not given in full) the inhibition was 1.3%.
Work on `CC(C)C(=O)N[C@H]1CCC2C3CC=C4C[C@@H](O)CC[C@]4(C)C3CC[C@@]21C` (stereo not given in full) yielded an inhibition of 4.73%.
`CCCCn1c(N)c(N(CC(C)C)C(=O)CCCc2nc3ccccc3c(=O)[nH]2)c(=O)[nH]c1=O` showed an inhibition of 0.43%.
For `Cc1cc(NC(=O)CCC(=O)N(CC(=O)NC2CCCC2)c2ccc3c(c2)OCCO3)no1`, the inhibition was -6.7%.
For `COc1ccc(-n2nc3c(c2NC(=O)CCCl)CSC3)cc1`, the inhibition was 5.23%.
In the case of `CCC(=O)Nc1c2c(nn1-c1ccc(OC)cc1)CSC2`, the inhibition is reported as 1.36%.
Work on `CC(=O)n1cc(CO)c2ccccc21` yielded an inhibition of -8.42%.
`CC(=O)N(c1ccc(Cl)cc1)c1cn(C(C)=O)c2ccccc12` gave an inhibition of 8.81%.
Compound `COc1ccccc1N1CCN(C(=O)CCCn2nc(C)c([N+](=O)[O-])c2C)CC1` has an inhibition of 2.97%.
In the case of `CCOc1ccc(C(=O)Nn2cnnc2)cc1`, the inhibition is reported as 7.03%.
For `O=C(N/N=C/c1sc(=O)[nH]c1-[n+]1ccccc1)c1ccccc1[O-]`, the inhibition was -8.63%.
In the case of `CCOc1ccc(N2CC(=O)N(c3ccc(OCC)cc3)CC2=O)cc1`, the inhibition is reported as -4.6%.
For `CCOc1ccc(N2C(=O)CNC2=S)cc1`, the inhibition was 0.76%.
Work on `O=C(COc1ccc(Br)cc1)c1ccc2c(c1)CCCC2` yielded an inhibition of 2.77%.
For `COc1cc(CN2CCC(n3nccc3NC(=O)c3ccccc3OC)CC2)ccc1F`, the inhibition was 7.24%.
Compound `COc1cc(NC(=O)CN2CCN(c3ccccc3O)CC2)c(C)cc1[N+](=O)[O-]` has an inhibition of -10.9%.
In the case of `Cc1ccc(COc2ccsc2-c2n[nH]c(=S)n2C)cc1`, the inhibition is reported as -10.5%.
`CN(C)C(=O)CSc1nc2ccc(C(=O)c3ccccc3)cc2[nH]1` gave an inhibition of 1.68%.
`O=C(c1cccc(Cl)c1)N1CCN(c2ccc(N3CCOCC3)nn2)CC1` showed an inhibition of 0.55%.
`O=C(c1cccc([N+](=O)[O-])c1)N1CCOCC1` gave an inhibition of 5.5%.
Work on `COc1ccc(N2CCN(C(=O)C3CC(=O)N(c4ccc(C)cc4)C3)CC2)cc1` (stereo not given) yielded an inhibition of 5.21%.
`COc1cccc(CC2(CO)CCCN(Cc3ccccc3-c3ccco3)C2)c1` (stereo not given) showed an inhibition of 5.57%.
`COc1cccc(C(=O)Nc2cccc(NC(=O)c3cccs3)c2)c1` gave an inhibition of 0.1%.
Work on `S=c1[nH]nc(-c2ccncc2)n1/N=C/c1cn(-c2ccccc2)nc1-c1ccccc1` yielded an inhibition of 1.85%.
`O=C(CC1C(=O)NCCN1Cc1ccoc1)NCCc1ccc(Cl)cc1` (stereo not given) gave an inhibition of -3.28%.
Work on `COC(=O)C1CSC(c2ccc(Cl)cc2)N1C(=O)c1ccccc1` (stereo not given) yielded an inhibition of 3.7%.
For `Cc1ccnc(N2CCC(C(=O)Nc3ccc4c(c3)OCO4)CC2)n1`, the inhibition was -6.75%.
For `CCCn1nnnc1NC(=O)c1cc(Br)ccc1OC`, the inhibition was 14.5%.
With `CCCn1nnnc1NC(=O)COc1ccc(Cl)c(C)c1` the inhibition was 0.41%.
In the case of `O=C(COC(=O)COc1ccccc1)Nc1cccc([N+](=O)[O-])c1`, the inhibition is reported as -0.12%.
`CC(CCc1ccc(O)cc1)NCCC(c1ccccc1)c1ccccc1` (stereo not given) showed an inhibition of 64.6%.
`COc1cc(OC)c(OC)cc1CCC(C)NC(=O)Cc1ccccc1` (stereo not given) gave an inhibition of 2.6%.
`CCOc1ccc(NC(=O)NNC(=O)C2CCC(C(C)(C)C)CC2)cc1` (stereo not given) gave an inhibition of -6.75%.
Compound `O=C(O)CCC(=O)Nc1ccccc1Oc1ccccc1` has an inhibition of -2.18%.
`Cc1cc(C)cc(NC(=O)c2cccc(C(=O)Nc3cc(C)cc(C)c3)n2)c1` showed an inhibition of 5.97%.
Compound `CN1C2CCC1/C(=C\c1ccccc1F)C(=O)/C2=C/c1ccccc1F` has an inhibition of 5.25%.
Compound `CN1C2CCC1/C(=C/c1cccn1C)C(=O)/C2=C\c1cccn1C` has an inhibition of 10.6%.
`C=CCOc1ccc(CNCC2CCCO2)cc1` (stereo not given) gave an inhibition of -1.36%.
In the case of `Cc1noc(C)c1CSCC(=O)N(CC(C)C)c1c(N)n(Cc2ccccc2)c(=O)[nH]c1=O`, the inhibition is reported as -5.68%.
In the case of `CC(=O)Nc1ccc(N2C(=O)c3ccc(S(=O)(=O)c4ccc(C(=O)O)cc4)cc3C2=O)cc1`, the inhibition is reported as -2.44%.
With `COc1ccc(S(=O)(=O)N=C2C=C(C)C(=O)C(C)=C2)cc1` the inhibition was -12.4%.
In the case of `COc1ccc(C(=O)ON=C2C=C(C)C(=O)C(C)=C2)cc1`, the inhibition is reported as 63.5%.
`Cc1cc(C)n(C(=O)c2ccc(S(=O)(=O)N3CCOCC3)cc2)n1` gave an inhibition of -3.21%.
In the case of `COc1ccccc1NC(=O)COC(=O)/C=C/c1ccc(OC)c(OC)c1`, the inhibition is reported as 24.8%.
